Drawing on PubChem BioAssay (NCATS), this text covers Potency and viability for 31 compounds.

Experiment [1] addresses Aldehyde dehydrogenase, mitochondrial (Homo sapiens) (UniProt P05091). As to the kind of experiment: qHTS for Inhibitors of the Aldehyde Dehydrogenase Family (ALDH2) Validation screens (AID 2061302; active = well fitted inhibition curve with a large enough effect; title and protocol of this record describe different tests;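 note: plate controls were DMSO vehicle for no effect and maximal DPI positive control response for full effect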). On the technique in general: Quantitative high-throughput screening tests each substance at several concentrations.
In experiment [2] the target is Retinaldehyde dehydrogenase 3 (Homo sapiens) (UniProt P47895). As to the kind of experiment: qHTS for Inhibitors of the Aldehyde Dehydrogenase Family (ALDH1A3) Validation screen (AID 2061312). Note: % is set by controls: 0 for no effect and ±100 for the full control effect; nearly all actives have a fitted effect of over 45% in size.
Experiment [3] can be described thus: BET inhibitor-based combinations targeting novel dependencies in MECOM-rearranged (r) AML: SET-2 cell line (AID 2202231).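 Note: plate controls were DMSO treated cells for no effect and wells without cells for full effect; nearly all actives have a fitted effect of over 35% in size.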 To be noted: SET-2 AML cells viability, CellTiter-Glo luminescence, 48 h; viability: hits give low values, series mostly up to about 46 µM. The method in brief:
(§1)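 AML cell lines seeded at 500 cells/well, treated with 11-point dose curves for 48 h. Viability by CellTiter-Glo luminescence, normalised to DMSO and empty wells; activity expressed as AUC and per-cell-line Z-transformed AUC.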
In general terms: In ATP-based viability assays light output follows the ATP content of the culture.

Experiment [4] can be described thus: BET inhibitor-based combinations targeting novel dependencies in MECOM-rearranged (r) AML: HNT-34 cell line (AID 2202234). Note: nearly all actives have a fitted effect of over 35% in size. Note: potency is the fitted concentration of half-maximal effect. In a few lines:
(§2)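 Cells at 500/well were exposed for 48 hr to MIPE v5.0 drugs as 11-point dose curves. Viability was read by CellTiter-Glo luminescence and normalized to DMSO and empty-well controls. Activity was expressed as AUC and per-cell-line Z-AUC.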

The nature of experiment [5]: BET inhibitor-based combinations targeting novel dependencies in MECOM-rearranged (r) AML: UCSD-AML1 cell line (AID 2202235).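 Note: series mostly up to about 46 µM; plate controls were DMSO vehicle wells for no effect and blank wells for full effect; nearly all actives have a fitted effect of over 40% in size.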 The method in brief:
as §2

The nature of experiment [6]: BET inhibitor-based combinations targeting novel dependencies in MECOM-rearranged (r) AML: AML-191 cell line (AID 2202236; note: nearly all actives have a fitted effect of over 35% in size; note: potency is the fitted concentration of half-maximal effect). The method in brief:
as §1

Experiment [7] is described as follows: BET inhibitor-based combinations targeting novel dependencies in MECOM-rearranged (r) AML: AML-194 cell line (AID 2202237;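 note: plate controls were vehicle wells for no effect and wells without cells for full effect; nearly all actives have a fitted effect of over 40% in size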). The method in brief:
as §1

A short description of experiment [8]: BET inhibitor-based combinations targeting novel dependencies in MECOM-rearranged (r) AML: OCI-AML3 cell line (AID 2202232).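 Note: series mostly up to about 46 µM; plate controls were DMSO vehicle wells for no effect and wells without cells for full effect; nearly all actives have a fitted effect of over 35% in size.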 The following applies: Potency: OCI-AML3 viability. The method in brief: as §1
Experiment [9] in a line: BET inhibitor-based combinations targeting novel dependencies in MECOM-rearranged (r) AML: MV-4-11 cell line (AID 2202233). Note: nearly all actives have a fitted effect of over 45% in size. Note: potency is the fitted concentration of half-maximal effect. In a few lines:
as §2

Results filed as inconclusive are left out. Unmarked numbers belong to inactive results. Calls of active or inactive are those of the source. Unless noted, calls come from the whole dose curve; as a rule, active = well fitted curve in the direction sought with a large enough effect; inconclusive = small, poorly fitted or top-dose-only effect, or another doubt; inactive = no such curve, though single readings can be large; an effect the other way counts as inactive or inconclusive.

As for `CC1=C(CC(=O)O)c2cc(F)ccc2/C1=C\c1ccc(S(C)(=O)=O)cc1`, the Potency result in [1] and in [2] was “inactive” each time.

Regarding `CC(N)=O`, the Potency result in experiment [1] and in experiment [2] was “inactive” each time.

For `Cn1c(=O)c(-c2c(Cl)cccc2Cl)cc2cnc(Nc3ccc(N4CCOCC4)cc3)nc21`, the Potency entry in [1] and in [2] was “inactive” throughout.

For orientation: viability means a read-out of living cells in per cent, often relative to untreated cells. Turning to `CC(C)C(=O)Nc1ccc([N+](=O)[O-])c(C(F)(F)F)c1`, the Potency result in experiment [1], in experiment [2], in [4], in [5], in experiment [6] and in experiment [7] was “inactive” throughout. The viability in experiment [3] is 93.1%.

For `N[C@@H]1CONC1=O`, the Potency result in experiment [1], in experiment [2], in experiment [8], in experiment [9], in experiment [4] and in experiment [5] was “inactive” each time. Also, the Potency result in [6] and in experiment [7] was “inactive” throughout. Further, the viability in experiment [3] is 117%.

For the compound `O=C(O)c1cccnc1Nc1cccc(C(F)(F)F)c1`, the Potency entry in experiment [1] and in [2] was “inactive” in each case.

As for `CCC1(c2ccccc2)C(=O)NCNC1=O`, the Potency result in experiment [1], in experiment [2], in [8], in experiment [9], in experiment [4] and in [5] was “inactive” in each case. For the same compound, the Potency result in experiment [6] and in experiment [7] was “inactive” throughout. Also, the viability in [3] was 109%.

For `COc1nc(C)nc(Cl)c1NC1=NCCN1`, the Potency result in experiment [1], in [2], in experiment [8], in experiment [4], in [5] and in experiment [6] was “inactive” in each case. The Potency entry in experiment [7] is “inactive”. For the same compound, the viability in [3] was 107%.

For `C=CCNc1ncnc2ccc(Br)cc12`, the Potency result in [1] and in [2] was “inactive” in each case.

For the compound `N[C@@H](Cc1c[nH]c2ccc(O)cc12)C(=O)O`, the Potency result in [1], in experiment [2], in [8], in experiment [9], in [6] and in experiment [7] was “inactive” in each case. Also, the viability in experiment [3] was 98.1%.

In the case of `Nc1ccn([C@@H]2O[C@H](CO)[C@@H](O)[C@@H]2O)c(=O)n1`, the Potency entry in [1] and in experiment [2] was “inactive” each time.

As for `O=c1c(-c2ccc(O)cc2)coc2cc(O)ccc12`, the Potency result in [1], in [2], in experiment [5], in [6] and in experiment [7] was “inactive” in each case. For the same compound, the viability in [3] is 112%. Also, the Potency in [9] was 23.5 µM (active); in [4], 16.6 µM (active).

Take `Nc1nc(OCC2CCCCC2)c2[nH]cnc2n1`: the Potency result in experiment [1] and in experiment [2] was “inactive” in each case.

Consider `COc1ccc2c(c1)c(CC(=O)O)c(C)n2C(=O)c1ccc(Cl)cc1`, for which the Potency result in experiment [1], in [2], in experiment [8], in experiment [9], in experiment [4] and in [6] was “inactive” throughout. Moreover, the Potency result in experiment [7] was “inactive”.

As to `NC(=O)N1c2ccccc2C=Cc2ccccc21`, the Potency entry in experiment [1] and in [2] was “inactive” throughout.

Turning to `OCCN(CCO)c1nc(N2CCCCC2)c2nc(N(CCO)CCO)nc(N3CCCCC3)c2n1`, the Potency result in experiment [1], in experiment [2], in experiment [5] and in experiment [7] was “inactive” each time.

As for `CN1CCN(C2=Nc3cc(Cl)ccc3Nc3ccccc32)CC1`, the Potency entry in experiment [1], in [2], in [8], in experiment [9] and in [7] was “inactive” each time. In addition, the Potency in experiment [4] is 20.9 µM (active).

For the compound `CCN(CC)CCCN(c1ccccc1)C1Cc2ccccc2C1`, the Potency entry in experiment [1] and in [2] was “inactive” each time.

For the compound `N[C@H]1CONC1=O`, the Potency entry in experiment [1] and in experiment [2] was “inactive” in each case.

For `CCCC(CCC)C(=O)O`, the Potency result in [1], in experiment [2], in experiment [8], in experiment [9], in experiment [4] and in [5] was “inactive” each time. The Potency result in [6] and in [7] was “inactive” throughout. Also, the viability in experiment [3] was 112%.

Consider `c1ccc2c(c1)CCCC2C1=NCCN1` (stereo not given), for which the Potency entry in experiment [1] and in experiment [2] was “inactive” each time.

Turning to `Cn1c(=O)c2c(ncn2C)n(C)c1=O`, the Potency result in [1], in experiment [2], in experiment [8], in experiment [4], in experiment [5] and in [6] was “inactive” throughout. Besides, the Potency entry in experiment [7] is “inactive”.

Regarding `CCN1/C(=C/C(C)=O)Sc2ccc(OC)cc21`, the Potency entry in [1] and in [2] was “inactive” in each case. Further, in [3], the viability was 93.6%. For the same compound, the Potency in experiment [4] was 18.6 µM (active); in [6], 8.33 µM (active).

With `CC(=O)OCC(=O)[C@@]1(O)CC[C@H]2[C@@H]3CCC4=CC(=O)CC[C@]4(C)[C@H]3C(=O)C[C@@]21C`, the Potency result in [1], in experiment [2], in experiment [8], in experiment [9], in [4] and in experiment [6] was “inactive” each time. For the same compound, in experiment [7], the Potency entry is “inactive”. Also, in experiment [3], the viability was 122%.

For `COc1cc2c(cc1OC)C1CC(=O)C(CC(C)C)CN1CC2` (stereo not given), the Potency result in experiment [1], in [2], in experiment [4], in experiment [5], in [6] and in [7] was “inactive” each time. Further, in [3], the viability was 109%.

Turning to `CC(=O)OCC(CCn1cnc2cnc(N)nc21)COC(C)=O`, the Potency entry in [1], in experiment [2], in experiment [9], in [4], in experiment [5] and in [6] was “inactive” in each case. In addition, in experiment [7], the Potency result was “inactive”. Also, in experiment [3], the viability is 121%.

With `C[C@]12CCC(=O)C=C1CC[C@@H]1[C@@H]2[C@@H](O)C[C@@]2(C)[C@H]1CC[C@]2(O)C(=O)CO`, the Potency entry in experiment [1], in experiment [2], in [8], in experiment [9], in experiment [5] and in experiment [7] was “inactive” in each case. In experiment [3], the viability is 113%. In addition, the Potency in experiment [6] was 0.417 µM (active).

For `CC(C)NC[C@H](O)COc1cccc2ccccc12`, the Potency entry in [1] and in [2] was “inactive” throughout.

Take `O=C(C1CCCCC1)N1CC(=O)N2CCc3ccccc3C2C1` (stereo not given): the Potency result in experiment [1], in experiment [2], in experiment [9], in experiment [4], in [5] and in experiment [6] was “inactive” throughout. Besides, the Potency entry in experiment [7] was “inactive”. The viability in [3] is 120%.

Turning to `N[C@@H](Cc1c[nH]c2ccccc12)C(=O)O`, the Potency entry in experiment [1] and in [2] was “inactive” in each case.

On to `Cn1c(=O)c2[nH]cnc2n(C)c1=O`, for which the Potency result in experiment [1], in [2], in experiment [8], in experiment [9], in experiment [4] and in experiment [5] was “inactive” in each case. Besides, the Potency result in experiment [6] and in experiment [7] was “inactive” each time. In experiment [3], the viability was 117%.
